Experimental data published in PubChem BioAssay (NCATS).
Where “and” joins values, the source holds several entries; their conditions need not be identical. Equal entries are not always repeated. Records with an inconclusive call do not appear. Calls of active or inactive are those of the source. The call rests on the fitted dose curve; in most records, active means well fitted cell-killing curve with a large enough effect; inconclusive means small, poorly fitted or top-dose-only effect; inactive means no such curve, though single readings can be large or run the other way.

Test: qHTS of pediatric cancer cell lines to identify multiple opportunities for drug repurposing: Confirmatory screen for TC32 cells (AID 1347118);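 further: cells exposed to compound for 48 h before the read; nearly all actives have a fitted effect of over 65% in size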
Conditions: TC32 Ewing sarcoma cells viability qHTS; series mostly up to 45.9 µM
Procedure, shortened: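 Luminescent CellTiter-Glo read-out of metabolically active TC32 cells after 48 h compound exposure. Primary: MIPE 11-point, 0.78 nM–46 µM; NPC 8-point, 0.59 nM–46 µM. Confirmatory: 11-point dilutions.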
Potency means the concentration at half of the fitted maximal effect.

Structure (SMILES) | Potency
C[C@@H]1C[C@@H]([C@H](O)CC2CC(=O)NC(=O)C2)C(=O)[C@@H](C)C1 | 465 nM (active) and 522 nM (active)
CN(C)C(=S)SSC(=S)N(C)C | 1.04 µM (active)
CCCCCCCCC(=O)NCc1ccc(O)c(OC)c1 | 5.22 µM (active)
